Measurements reported in PubChem BioAssay AID1159580 (chemical genetic matrix, 2015).
In all, about 5,500 compounds went through this assay and about 2,000 (36%) were called active. About 18% were inconclusive and are not listed. Cut-off read from the data, not from the text of the source: active = normalized growth mostly below about 0.91 (no sharp cut-off); inconclusive = no clear call, values can overlap the other calls; inactive = mostly above about 0.92. This is one part of the list.

Assay: chemical genetic growth profiling, strain panel (AID 1159580);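 note: tested at 20 µM; growth read once vehicle control cultures reached saturation at 30 °C; 1 = growth at the plate median or of vehicle wells; lower values mean less growth of the strain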
Settings: growth OD

Measured: normalized growth

CC1=C(C(C)O)C2=NC1C=c1[nH]c(c(C)c1C(C)O)=Cc1[nH]c(c(CCC(=O)O)c1C)C=c1[nH]c(c(C)c1CCC(=O)O)=C2 (stereo not drawn)
active: S. cerevisiae deletion strains, locus YLR113W, strain HOG1, active compounds read low 1.19 [resistant]
inactive: S. cerevisiae deletion strains, locus YJL187C, strain SWE1, active compounds read low 0.995 | S. cerevisiae deletion strains, locus YJR043C, strain POL32, active compounds read low 0.93 | S. cerevisiae deletion strains, locus YJR066W, strain TOR1, active compounds read low 1.02 | S. cerevisiae deletion strains, locus YKL009W, strain mrt4, active compounds read low 1.04 | S. cerevisiae deletion strains, locus YKL068W, active compounds read low 1.01 | S. cerevisiae deletion strains, locus YKL085W, strain MDH1 (second series), active compounds read low 1.02 | S. cerevisiae deletion strains, locus YKL085W, strain MDH1, active compounds read low 1.02 | S. cerevisiae deletion strains, locus YKL160W, strain elf1, active compounds read low 0.99 | S. cerevisiae deletion strains, locus YKL190W, strain CNB1, active compounds read low 1 | S. cerevisiae deletion strains, locus YKR001C, strain vps1, active compounds read low 1 | S. cerevisiae deletion strains, locus YKR026C, strain gcn3, active compounds read low 0.989 | S. cerevisiae deletion strains, locus YKR091W, strain srl3, active compounds read low 1 | S. cerevisiae deletion strains, locus YLL001W, strain dnm1, active compounds read low 0.988 | S. cerevisiae deletion strains, locus YLL026W, active compounds read low 0.992 | S. cerevisiae deletion strains, locus YLL041C, strain sdh2, active compounds read low 0.995 | S. cerevisiae deletion strains, locus YLR027C, strain aat2, active compounds read low 0.982 | S. cerevisiae deletion strains, locus YLR039C, strain RIC1, active compounds read low 1.04 | S. cerevisiae deletion strains, locus YLR058C, strain SHM2, active compounds read low 1 | S. cerevisiae deletion strains, locus YLR102C, strain apc9, active compounds read low 1.02 | S. cerevisiae deletion strains, locus YLR221C, strain rsa3, active compounds read low 0.967 | S. cerevisiae deletion strains, locus YLR258W, strain gsy2, active compounds read low 0.996 | S. cerevisiae deletion strains, locus YLR262C, strain YPT6 (second series), active compounds read low 1.06 | S. cerevisiae deletion strains, locus YLR262C, strain YPT6, active compounds read low 1.01 | S. cerevisiae deletion strains, locus YLR268W, strain sec22, active compounds read low 1.01 | S. cerevisiae deletion strains, locus YLR320W, strain mms22, active compounds read low 0.938 | S. cerevisiae deletion strains, locus YLR330W, strain CHS5, active compounds read low 1.01 | S. cerevisiae deletion strains, locus YLR342W, strain FKS1 (second series), active compounds read low 0.995 | S. cerevisiae deletion strains, locus YLR342W, strain FKS1, active compounds read low 0.987 | S. cerevisiae deletion strains, locus YLR357W, strain rsc2, active compounds read low 0.923 | S. cerevisiae deletion strains, locus YLR370C, strain arc18, active compounds read low 0.988 | S. cerevisiae deletion strains, locus YLR371W, strain rom2, active compounds read low 1.02 | S. cerevisiae deletion strains, locus YLR384C, strain iki3, active compounds read low 0.99 | S. cerevisiae deletion strains, locus YLR418C, strain cdc73, active compounds read low 0.937 | S. cerevisiae deletion strains, locus YML016C, strain PPZ1, active compounds read low 1.01 | S. cerevisiae deletion strains, locus YML032C, strain rad52, active compounds read low 1 | S. cerevisiae deletion strains, locus YML120C, strain ndi1, active compounds read low 1 | S. cerevisiae deletion strains, locus YML124C, strain tub3, active compounds read low 1.02 | S. cerevisiae deletion strains, locus YMR058W, strain fet3, active compounds read low 0.943 | S. cerevisiae deletion strains, locus YMR078C, strain ctf18, active compounds read low 1.03 | S. cerevisiae deletion strains, locus YMR125W, strain sto1, active compounds read low 1 | S. cerevisiae deletion strains, locus YMR129W, active compounds read low 0.986 | S. cerevisiae deletion strains, locus YMR205C, strain PFK2, active compounds read low 0.943 | S. cerevisiae deletion strains, locus YMR223W, strain ubp8, active compounds read low 0.976 | S. cerevisiae deletion strains, locus YMR231W, strain pep5, active compounds read low 0.98 | S. cerevisiae deletion strains, locus YMR307W, strain GAS1, active compounds read low 0.82 | S. cerevisiae deletion strains, locus YNL067W, strain RPL9B, active compounds read low 0.996 | S. cerevisiae deletion strains, locus YNL071W, strain lat1, active compounds read low 0.963 | S. cerevisiae deletion strains, locus YNL183C, strain NPR1, active compounds read low 1.02 | S. cerevisiae deletion strains, locus YNL209W, strain ssb2, active compounds read low 0.999 | S. cerevisiae deletion strains, locus YNL233W, strain BNI4, active compounds read low 0.994 | S. cerevisiae deletion strains, locus YNL248C, strain rpa49, active compounds read low 0.971 | S. cerevisiae deletion strains, locus YNL250W, strain rad50, active compounds read low 1.03 | S. cerevisiae deletion strains, locus YNL271C, strain bni1, active compounds read low 1.01 | S. cerevisiae deletion strains, locus YNL298W, strain CLA4, active compounds read low 1.02 | S. cerevisiae deletion strains, locus YNL307C, strain MCK1, active compounds read low 1.02 | S. cerevisiae deletion strains, locus YNL322C, strain KRE1 (second series), active compounds read low 0.99 | S. cerevisiae deletion strains, locus YNR049C, strain mso1, active compounds read low 0.998 | S. cerevisiae deletion strains, locus YNR052C, strain pop2, active compounds read low 1.02 | S. cerevisiae deletion strains, locus YOL012C, strain htz1 0.754 | S. cerevisiae deletion strains, locus YOL147C, strain pex11, active compounds read low 1.01 | S. cerevisiae deletion strains, locus YOR001W, strain rrp6, active compounds read low 1 | S. cerevisiae deletion strains, locus YOR061W, strain CKA2, active compounds read low 1.01 | S. cerevisiae deletion strains, locus YOR069W, strain VPS5, active compounds read low 1.01 | S. cerevisiae deletion strains, locus YOR070C, strain gyp1, active compounds read low 0.989 | S. cerevisiae deletion strains, locus YOR080W, strain dia2, active compounds read low 0.987 | S. cerevisiae deletion strains, locus YOR083W, strain WHI5, active compounds read low 0.986 | S. cerevisiae deletion strains, locus YOR106W, strain vam3, active compounds read low 0.94 | S. cerevisiae deletion strains, locus YOR136W, strain idh2, active compounds read low 1.01 | S. cerevisiae deletion strains, locus YOR144C, strain elg1, active compounds read low 1.02 | S. cerevisiae deletion strains, locus YOR184W, strain ser1, active compounds read low 0.972 | S. cerevisiae deletion strains, locus YOR231W, strain MKK1, active compounds read low 1.13 | S. cerevisiae deletion strains, locus YOR265W, strain rbl2, active compounds read low 0.995 | S. cerevisiae deletion strains, locus YOR270C, strain vph1, active compounds read low 0.915 | S. cerevisiae deletion strains, locus YOR290C, strain snf2, active compounds read low 0.984 | S. cerevisiae deletion strains, locus YOR316C, strain cot1, active compounds read low 1.02 | S. cerevisiae deletion strains, locus YPL051W, strain arl3, active compounds read low 0.984 | S. cerevisiae deletion strains, locus YPL055C, strain LGE1, active compounds read low 0.973 | S. cerevisiae deletion strains, locus YPL078C, strain atp4, active compounds read low 0.996 | S. cerevisiae deletion strains, locus YPL106C, strain sse1, active compounds read low 0.93 | S. cerevisiae deletion strains, locus YPL240C, strain hsp82, active compounds read low 0.996 | S. cerevisiae deletion strains, locus YPL256C, strain CLN2, active compounds read low 1.07 | S. cerevisiae deletion strains, locus YPR119W, strain clb2, active compounds read low 1.02 | S. cerevisiae deletion strains, locus YPR141C, strain kar3, active compounds read low 1.05 | S. cerevisiae deletion strains, locus YPR163C, strain tif3, active compounds read low 1.01 | S. cerevisiae deletion strains, locus YPR167C, strain met16, active compounds read low 1 | S. cerevisiae deletion strains, strain wtn01, active compounds read low 0.981 | S. cerevisiae strains, strain wild type, active compounds read low 0.968
